{"source": "PubChem BioAssay (NCATS)", "note": "Results filed as inconclusive are left out. A number with no mark means an inactive call. Calls of active or inactive are those of the source. Calls come from the whole dose curve. % is set by controls: 0 for no effect and ±100 for the full control effect."}
{"target": "Vitamin D3 receptor (Homo sapiens) (UniProt P11473)", "sequence (P11473 whole entry, looked up)": "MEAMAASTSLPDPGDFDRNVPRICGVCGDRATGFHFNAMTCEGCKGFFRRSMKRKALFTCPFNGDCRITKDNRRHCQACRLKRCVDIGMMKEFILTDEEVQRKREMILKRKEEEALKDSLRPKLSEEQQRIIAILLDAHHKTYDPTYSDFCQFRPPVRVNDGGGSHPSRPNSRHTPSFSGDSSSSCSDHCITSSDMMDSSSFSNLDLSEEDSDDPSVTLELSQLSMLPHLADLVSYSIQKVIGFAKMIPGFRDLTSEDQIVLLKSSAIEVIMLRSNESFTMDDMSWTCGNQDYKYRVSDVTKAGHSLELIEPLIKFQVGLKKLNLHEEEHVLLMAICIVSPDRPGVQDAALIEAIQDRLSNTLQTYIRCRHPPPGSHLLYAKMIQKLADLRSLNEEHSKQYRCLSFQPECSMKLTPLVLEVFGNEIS", "experiment": "qHTS assay for small molecule antagonists of vitamin D receptor signaling (AID 588541);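 note: receptor activated by calcitriol during compound treatment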", "conditions": "HEK293T VDR-UAS-bla, beta-lactamase ratio, antagonist mode; series mostly up to 76.7 µM; activity change, negative = inhibition: at the top concentration", "from_the_text": "NIH Chemical Genomics Center [NCGC]\nU.S. Environmental Protection Agency [EPA]\nNational Institutes of Environmental Health Sciences [NIEHS]\nNational Toxicology Program [NTP]\nThe Vitamin D receptor (VDR) is a member of nuclear hormone receptor superfamily and it plays a critical role in calcium homeostasis and bone metabolism. It plays a role in inducing cell differentiation, inhibiting cell growth and in thrombogenicity. So, VDR that mediates these effects represents a pharmacological target in prevention and treatment of hyperproliferative malignancies, such as cancer and psoriasis, cardiovascular, immunological, inflammatory and renal diseases etc.\nNCGC Assay Protocol Summary\nUsing a beta-lactamase reporter-gene under control of Vitamin D receptor (VDR) response element, a cell-based assay [GeneBLAzer (VDR -UAS-bla assay developed by Invitrogen] was used to measure VDR ligands signaling. GeneBLAzer VDR -UAS-bla HEK293T cells were used with assay medium containing 2% charcoal-stripped FBS. The assay was performed in clear bottom black Greiner 1536-well plates. Library compounds were measured for their ability to inhibit the reporter gene activity. Compounds were screened in a titration series in 1536-well format. The fluorescence intensity (405 nm excitation, 460/530 nm emission) was measured using an EnVision plate reader. Data was normalized relative to 1-alpha,25-Dihydroxy vitaminD3 control (50 nM, 100%) and DMSO only wells (basal, 0%). Concentration-response titration points for each compound were fitted to the Hill equation yielding concentrations of half-maximal inhibition (IC50) and maximal response (efficacy) values.\nqHTS protocol for VDR beta-lactamase assay in antagonist mode\n[Step] [Parameter] [Value] [Description]\n1. Reagent; 5 uL; 2000 cells/well\n2. Incubation; 37 C for 5 hrs\n4. Controls (DMSO); 23 nL,\n5. Agonist (Stimulator); 1uL; 1-alpha,25-Dihydroxy vitaminD3 at 50 nM and 3 nM final concentrations\n6. Incubation; 37 C for 16 hrs\n7. Detection reagent; 1 uL of CCF4-dye\n8. Incubation; RT for 2 hrs\n9. Detection; Fluorescence; Envision plate reader", "units": {"activity change, negative = inhibition": "%"}}
{"smiles": "CC1(C)C(=O)N(Br)C(=O)N1Br", "activity change, negative = inhibition": -4.12}
{"smiles": "CCOC(=O)COc1cc(-n2ncc(C(F)(F)F)c(C)c2=O)c(F)cc1Cl", "activity change, negative = inhibition": -4.95}
{"smiles": "CCOc1ccc(NC(=O)OC(C)C)cc1OCC", "activity change, negative = inhibition": -3.18}
{"smiles": "CC(=O)N(CCN(C(C)=O)C(C)=O)C(C)=O", "activity change, negative = inhibition": 4.75}
{"smiles": "Clc1nc(Cl)c(Cl)c(Cl)c1Cl", "activity change, negative = inhibition": 0.322}
{"smiles": "CCCCCCCCCCCCCCCO", "activity change, negative = inhibition": 3.73}
{"smiles": "O=S(c1ccc(Cl)cc1)c1cc(Cl)c(Cl)cc1Cl", "note": "(stereo not given)", "activity change, negative = inhibition": -12.1}
{"smiles": "O=S(=O)(O)c1ccc(N=Nc2c(O)ccc3cc(S(=O)(=O)O)ccc23)cc1", "activity change, negative = inhibition": -0.184}
{"smiles": "c1ccc2c(c1)ccc1c3ccccc3ccc21", "activity change, negative = inhibition": -5.33}
{"smiles": "CCC(O)OCCCOC", "note": "(stereo not given)", "activity change, negative = inhibition": 2.23}
{"smiles": "CCCCCCCCCC(C)=O", "activity change, negative = inhibition": 4.1}
{"smiles": "CC(C)Nc1nc(N)nc(Cl)n1", "Potency": "inactive"}
{"smiles": "CC(COCC(C)OC(=O)c1ccccc1)OC(=O)c1ccccc1", "note": "(stereo not given)", "activity change, negative = inhibition": 4.6}
{"smiles": "O=[N+]([O-])c1ccc(O)cc1C(F)(F)F", "activity change, negative = inhibition": -3.37}
{"smiles": "CSC(=O)c1cccc2nnsc12", "activity change, negative = inhibition": 6.99}
{"smiles": "CN(C)c1nc(=O)n(C2CCC(O)CC2)c(=O)n1C", "note": "(stereo not given)", "activity change, negative = inhibition": 8.73}
{"smiles": "CC(=O)CC(=O)Nc1ccccc1C", "activity change, negative = inhibition": 7.63}
{"smiles": "CCCCCCCCCCCCc1ccccc1", "activity change, negative = inhibition": 14.4}
{"smiles": "Cn1sccc1=O", "activity change, negative = inhibition": 2.78}
{"smiles": "O=C=NCCCCCCN=C=O", "activity change, negative = inhibition": 0.886}
{"smiles": "CCCCCCCCCCCCCCN", "activity change, negative = inhibition": 0.233}
{"smiles": "CC(C)OB(OC(C)C)OC(C)C", "activity change, negative = inhibition": 0.921}
{"smiles": "C=CCOC(=O)CC(C)C", "activity change, negative = inhibition": 0.377}
{"smiles": "CC(C)(N=C=O)c1cccc(C(C)(C)N=C=O)c1", "activity change, negative = inhibition": -2.33}
{"smiles": "CCCCC(CC)COC(=O)CS", "note": "(stereo not given)", "activity change, negative = inhibition": 1.51}
{"smiles": "CC(C)(C)c1ccc(O)c(C(C)(C)C)c1", "activity change, negative = inhibition": 4.42}
{"smiles": "CCN(Cc1c(F)cccc1Cl)c1c([N+](=O)[O-])cc(C(F)(F)F)cc1[N+](=O)[O-]", "activity change, negative = inhibition": -5.16}
{"smiles": "Cc1ccc2c(c1)C(=O)OC2=O", "activity change, negative = inhibition": -2.13}
{"smiles": "CC(C)(C)C1CCC(O)CC1", "note": "(stereo not given)", "activity change, negative = inhibition": -4.9}
{"smiles": "CCCCCCCCCCO", "Potency": "inactive"}
{"smiles": "C=Cc1ccccc1Br", "activity change, negative = inhibition": 1.24}
{"smiles": "Cc1ccc(C(=O)c2ccccc2)cc1", "activity change, negative = inhibition": 3.01}
{"smiles": "CC/C=C/CCCCCCCCCCOC(C)=O", "activity change, negative = inhibition": 6.11}
{"smiles": "CC(=O)/C=C/C1C(C)=CCCC1(C)C", "note": "(stereo not given)", "activity change, negative = inhibition": 1.58}
{"smiles": "CC(=O)OC(C)(C)C1CC=C(C)CC1", "note": "(stereo not given)", "activity change, negative = inhibition": -0.0771}
{"smiles": "CCCCOC(=O)c1ccccc1", "activity change, negative = inhibition": -4.26}
{"smiles": "NNS(=O)(=O)c1ccc(Oc2ccc(S(=O)(=O)NN)cc2)cc1", "activity change, negative = inhibition": 5.15}
{"smiles": "Nc1ccc(N)c2c1C(=O)c1c(N)ccc(N)c1C2=O", "activity change, negative = inhibition": 6.35}
{"smiles": "O=C1CCCC/C=C/CCCCCCCCCO1", "activity change, negative = inhibition": -2.02}
{"smiles": "CCCCCCc1ccc(N)cc1", "activity change, negative = inhibition": 2.81}
